The record followed here is PubChem BioAssay (NCATS).

Test [1] can be described thus: Cytotoxicity counterscreen for inhibitors of SARS-CoV-2 cell entry (AID 1645845). Further: nearly all actives have a fitted effect of over 50% in size. The gist of the method:
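ATP-content luminescence (ATPLite 1step, 15 min RT) read after 48 h compound exposure of Expi293F cells stably expressing human ACE2; normalized to cells-only wells and media-only wells.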

Test [2] can be described thus: Primary qHTS to identify inhibitors of SARS-CoV-2 cell entry (AID 1645846). Further: nearly all actives have a fitted effect of over 45% in size. Particulars: activity change, negative = inhibition: at 57.1 µM (top of the series) unless noted. The procedure, abridged:
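Data are normalized to wells receiving SARS-CoV-2-S pseudoparticles and those given bald particles. Entry signal was luciferase luminescence in stable hACE2 Expi293F cells, 48 hr post-infection, after 1 hr compound pretreatment.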

Several values for one entry are separate records, joined by “and”; a condition that tells them apart may be missing. Equal entries are not always repeated. Records with an inconclusive call do not appear. Activity calls are given as the source filed them. The call rests on the fitted dose curve.
Potency means the concentration at half of the fitted maximal effect.

On to `CN(C(=O)C(Cl)Cl)c1ccc(OC(=O)c2ccco2)cc1`, for which the Potency result in test [1] and in test [2] was “inactive” each time. In the case of `CCc1c(C)[nH]c2c1C(=O)C(CN1CCOCC1)CC2` (stereo unspecified), the Potency entry in test [1] and in test [2] was “inactive” in each case. Turning to `CN1[C@@H]2CC[C@H]1CC(OC(=O)C(O)c1ccccc1)C2` (stereo partly specified), the Potency entry in test [1] was “inactive”. The activity change, negative = inhibition in test [2] is -6.45%. As to `COc1ccc2cc(CCC(C)=O)ccc2c1`, the Potency entry in test [1] and in test [2] was “inactive” each time. Consider `CC(C)OC(=O)C1=CN(C(=O)c2ccc(F)c(F)c2)CC(C)(C)c2c1[nH]c1ccccc21`, for which, in test [1], the Potency result was “inactive”. In test [2], the activity change, negative = inhibition was -3.59%.

As to `C#CC(C)(CC)OC(=O)c1ccccc1C(=O)O` (stereo unspecified), the Potency entry in test [1] was “inactive”. The activity change, negative = inhibition in test [2] is 3.66%. For `Cc1cc(SCc2sc(-c3ccc(C(F)(F)F)cc3)nc2C)ccc1OCC(=O)O`, the Potency result in test [1] and in test [2] was “inactive” in each case. As to `O=C(O)CCC1CCC(c2cc(F)ccc2F)(S(=O)(=O)c2ccc(Cl)cc2)CC1` (stereo unspecified), the Potency result in test [1] was “inactive”. The activity change, negative = inhibition in test [2] is -2.05%.

As to `C/C(=C1\CCOC(=O)S1)N(C=O)Cc1cnc(C)nc1N`, the Potency entry in test [1] and in test [2] was “inactive” throughout. On to `C[C@H](NC(=O)Cc1cc(F)cc(F)c1)C(=O)N[C@@H]1C(=O)N(C)c2ccccc2-c2ccccc21`, for which, in test [1], the Potency entry was “inactive”. In addition, the activity change, negative = inhibition in test [2] came out at 3.07%. On to `CC(=O)Nc1ccc(O)cc1`, for which the Potency result in test [1] is “inactive”. Also, the activity change, negative = inhibition in test [2] is -27.9%.

With `Cc1nnc(C(C)C)n1C1CC2CCC(C1)N2CC[C@H](NC(=O)C1CCC(F)(F)CC1)c1ccccc1` (stereo partly specified), in test [1], the Potency result is “inactive”. In test [2], the activity change, negative = inhibition was 2.02% and -27.6%.

As to `CCN1CCN(c2cc3c(cc2F)c(=O)c(C(=O)O)cn3C2CC2)CC1`, the Potency result in test [1] and in test [2] was “inactive” in each case. Regarding `CCc1cc(Nc2nccc(-c3c(-c4ccc(OC)c(C(=O)Nc5c(F)cccc5F)c4)nc4ccccn34)n2)c(OC)cc1N1CCC(N2CCN(S(C)(=O)=O)CC2)CC1`, the Potency entry in test [1] and in test [2] was “inactive” in each case. Consider `C=C1C(=CC=C2CCC[C@]3(C)[C@@H]([C@H](C)C=C[C@H](C)C(C)C)CC[C@@H]23)C[C@@H](O)C[C@@H]1O`, for which the Potency result in test [1] and in test [2] was “inactive” in each case. Consider `CCOC(=O)[C@@H](N)CCC(=O)N[C@@H](CSCc1ccccc1)C(=O)N[C@@H](C(=O)OCC)c1ccccc1`, for which, in test [1], the Potency entry was “inactive”. The activity change, negative = inhibition in test [2] came out at 0.458%. `COc1cc2c(Oc3ccc(NC(=O)C4(C(=O)Nc5ccc(F)cc5)CC4)cc3F)ccnc2cc1OCCCN1CCOCC1`: the values for the Potency in test [1] and in test [2] were 31.6 µM (active) and 8.91 µM (active), respectively. The like results for `Nc1nc(-c2nn(Cc3ccccc3F)c3ncccc23)nc(N)c1N1CCOCC1` were, in that order, “inactive” and “inactive”.

Turning to `COc1nc(C)cnc1NS(=O)(=O)c1cccnc1-c1ccc(-c2nnco2)cc1`, the Potency entry in test [1] and in test [2] was “inactive” throughout. Consider `NC(=O)c1ccc(I)c([N+](=O)[O-])c1`, for which, in test [1], the Potency entry was “inactive”. In addition, the activity change, negative = inhibition in test [2] is -6.13%.

Turning to `NCCCC(N)(C(=O)O)C(F)F` (stereo unspecified), the Potency entry in test [1] and in test [2] was “inactive” each time. With `COc1ccc(CC2SC(=O)NC2=O)cc1C(=O)NCc1ccc(C(F)(F)F)cc1` (stereo unspecified), the Potency result in test [1] is “inactive”. Besides, the activity change, negative = inhibition in test [2] was -1.76%. For the molecule `Cc1cc2c(cc1C1(c3ccc(C(=O)O)cn3)CC1)C(C)(C)CCC2(C)C`, the Potency entry in test [1] and in test [2] was “inactive” each time. Take `CC(C)CCCC(C)CCCC(C)CCCCC(C)CCCC(C)CCCC(C)C` (stereo unspecified): the Potency result in test [1] is “inactive”. The activity change, negative = inhibition in test [2] is -16.5%. Turning to `CCCCCCCCCCCCCC(=O)OC(C)C`, the Potency entry in test [1] and in test [2] was “inactive” in each case.

Turning to `CCCCCCCC(=O)OCC(O)CO` (stereo unspecified), in test [1], the Potency entry was “inactive”. In test [2], the activity change, negative = inhibition was -24.7%. For `COc1cc2nc(-c3ccc(N4CCN(C)CC4)cc3)nc(NCCN3CCOCC3)c2cc1OC`, the Potency entry in test [1] is “inactive”. For the same molecule, the activity change, negative = inhibition in test [2] is -14.2%. With `CC1=C(/C=C/C(C)=C/C=C/C(C)=C/C(=O)O)C(C)(C)CCC1`, the Potency result in test [1] and in test [2] was “inactive” each time. Take `c1ccc(C2(c3ccccc3)CC2C2=NCCN2)cc1` (stereo unspecified): the Potency result in test [1] is “inactive”. The activity change, negative = inhibition in test [2] is -20.9%. As to `Cc1nc(N)sc1-c1ccnc(Nc2ccc(N3CCOCC3)cc2)n1`, the Potency in test [1] and in test [2] was 3.16 µM (active) in each case. Regarding `CC1(O)CC(c2nc(-c3ccc4ccc(-c5ccccc5)nc4c3)c3c(N)nccn23)C1` (stereo unspecified), the Potency result in test [1] is “inactive”. The activity change, negative = inhibition in test [2] is -23.9%. For `CCN(c1ccccc1)c1cc(NC)[n+](C)c(C)n1`, the Potency result in test [1] was “inactive”. In addition, in test [2], the activity change, negative = inhibition worked out at 3.72%. The like results for `C1Cc2[nH]nc(-c3nn[nH]n3)c2C1` were, in that order, “inactive” and 4.96%. `CC1=NN(c2ccccc2)C(=O)C1`: the Potency entry in test [1] is “inactive”. Moreover, the activity change, negative = inhibition in test [2] is 0.769% and -7.18%. As to `OCCn1cc(-c2cnc3nnn(Cc4ccc5ncccc5c4)c3n2)cn1`, the Potency result in test [1] and in test [2] was “inactive” in each case. Turning to `C[C@H](CN1CCCC1)C(=O)c1ccc(C(F)(F)F)cc1`, in test [1], the Potency result was “inactive”. Besides, the activity change, negative = inhibition in test [2] was -4.68%.

As for `COc1ncc(-c2ccc3nccc(-c4ccnnc4)c3c2)cc1NS(=O)(=O)c1ccc(F)cc1F`, in test [2], the Potency was 2.51 µM (active). Take `Nc1ccccc1NC(=O)c1ccc(CNC(=O)OCc2cccnc2)cc1`: the Potency result in test [2] is “inactive”. The same measure, in the same setting: then `S=C(NCc1ccc2c(c1)OCO2)N1CCN(c2ncnc3c2oc2ccccc23)CC1`, with 6.31 µM (active); and `O=c1cc(N2CCOCC2)oc2c(-c3cccc4c3sc3ccccc34)cccc12`, with 7.94 µM (active).
